Source: PubChem (The Scripps Research Institute Molecular Screening Center)
In the library only some 2.8% were active in any assay of this set; here they are far more common.
PAFAH1B3 inh = PAFAH1B3 enzyme inhibitors, primary screen, biochemical, fluorescence polarization, human. Platelet-activating factor acetylhydrolase IB subunit alpha1 (Homo sapiens), Q15102. hit rate 0.28% among 340,000. recombinant PAFAH1B3, FP-rhodamine probe. AID 492972, 2010. inhibition, % at 3.39 µM;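 active = inhibition above the screen-wide average of all tested compounds plus 3 SD, cut at about 25% in these data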;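 note: 0% = enzyme with DMSO only and 100% = wells lacking PAFAH1B3 protein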
Target sequence (Q15102 whole entry, looked up): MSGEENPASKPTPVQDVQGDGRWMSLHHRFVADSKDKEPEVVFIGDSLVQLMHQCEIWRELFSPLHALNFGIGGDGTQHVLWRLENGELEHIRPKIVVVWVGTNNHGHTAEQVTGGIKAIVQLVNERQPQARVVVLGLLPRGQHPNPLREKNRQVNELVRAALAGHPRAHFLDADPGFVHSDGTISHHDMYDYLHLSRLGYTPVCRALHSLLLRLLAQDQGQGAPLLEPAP
PAFAH1B2 FP inh = PAFAH1B2 enzyme inhibitors, primary screen, biochemical, fluorescence polarization, human; Platelet-activating factor acetylhydrolase IB subunit alpha2 (Homo sapiens), P68402; AID 492953, 2010; hit rate 1.2% among 340,000; inhibition, % at 3.39 µM; recombinant PAFAH1B2, FP-rhodamine activity probe;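 active = inhibition above the mean of all tested compounds plus 3 SD, cut at about 24% in these data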;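 note: 0% = enzyme with DMSO and 100% = wells lacking PAFAH1B2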
pPAFAH FP inh = pPAFAH enzyme inhibitors, primary screen, biochemical, fluorescence polarization, human; AID 463082, 2010; recombinant pPAFAH, FP-rhodamine probe fluorescence polarization; inhibition, % at 3.39 µM; Platelet-activating factor acetylhydrolase (Homo sapiens), Q13093; hit rate 1.5% among 330,000;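 active = inhibition above the mean inhibition across the screen plus 3 SD, cut at about 25% in these data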;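 note: inhibitors block binding of the rhodamine activity-based probe so polarization drops; 0% = enzyme with DMSO and 100% = wells lacking pPAFAH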
Fam108B counter = mouse Fam108B serine hydrolase inhibitors, primary screen, counter-screen for RBBP9 inhibitor project, biochemical, fluorescence polarization; recombinant Fam108B, FP-Rh probe fluorescence polarization; inhibition, % at 9.51 µM; hit rate 0.33% among 300,000;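 active = inhibition above the screen mean inhibition plus 3 SD, computed separately per campaign, cut at about 18% in these data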;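 note: inhibitors lower polarization as less probe binds the enzyme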
PAFAH2 inh = PAFAH2 enzyme inhibitors, primary screen, biochemical, fluorescence polarization, human. recombinant PAFAH2, FP-rhodamine activity probe. Platelet-activating factor acetylhydrolase 2, cytoplasmic (Homo sapiens), Q99487. AID 492956, 2010. hit rate 0.99% among 340,000. inhibition, % at 3.39 µM;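 active = inhibition above the mean over all tested compounds plus 3 SD, cut at about 30% in these data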;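 note: inhibitors block probe labeling of enzyme so polarization drops; 0% = enzyme with DMSO and 100% = wells lacking PAFAH2 protein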
PME-1 inh = PME-1 inhibitors via competitive probe labeling, primary screen, biochemical, fluorescence polarization, FP-Rh probe, HTS | Protein phosphatase methylesterase 1 (Homo sapiens), Q9Y570 | recombinant PME-1 | inhibition, % at 5.9 µM | hit rate 0.53% among 320,000 | AID 2130, 2009;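 active = inhibition above the campaign mean of all compounds plus 3 SD, cut at about 26% in these data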;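 note: competitive labeling of PME-1 active site by serine hydrolase directed probe; 0% = PME-1 with DMSO and 100% = wells lacking PME-1 enzyme; inhibitors block probe labeling so polarization falls and inhibition rises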
Target sequence (Q9Y570 whole entry, looked up): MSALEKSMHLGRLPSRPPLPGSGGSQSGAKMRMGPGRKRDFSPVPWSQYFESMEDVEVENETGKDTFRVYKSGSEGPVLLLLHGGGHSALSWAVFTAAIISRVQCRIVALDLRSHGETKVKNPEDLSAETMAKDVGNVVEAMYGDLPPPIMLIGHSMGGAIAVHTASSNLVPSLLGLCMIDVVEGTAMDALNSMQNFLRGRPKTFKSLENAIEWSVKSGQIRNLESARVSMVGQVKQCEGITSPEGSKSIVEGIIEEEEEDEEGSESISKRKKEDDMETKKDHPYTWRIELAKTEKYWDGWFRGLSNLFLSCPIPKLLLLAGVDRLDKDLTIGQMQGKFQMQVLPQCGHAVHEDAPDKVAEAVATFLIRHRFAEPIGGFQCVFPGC
PAFAH2 FP conf = PAFAH2 enzyme inhibitors, confirmation, biochemical, fluorescence polarization, human; hit rate 65% among 2,300; shares compounds with PAFAH2 inh; AID 493030, 2011; inhibition, % at 3.39 µM; recombinant PAFAH2, FP-rhodamine activity probe;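 active = mean inhibition over three repeats above a set limit taken from the earlier primary screen, cut at about 30% in these data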;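 note: inhibitor blocks binding of rhodamine activity probe so polarization falls; 0% = enzyme with DMSO and 100% = wells lacking PAFAH2 protein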
* marks the source's active call; other numbers are inactive results; / = no result shown.

SMILES	PAFAH1B3 inh	PAFAH1B2 FP inh	pPAFAH FP inh	Fam108B counter	PAFAH2 inh	PME-1 inh	PAFAH2 FP conf
CN(CC(=O)Nc1ccccc1Cl)C(=O)COC(=O)CCN1C(=O)C2CC=CCC2C1=O (configuration not stated)	5.8	1.7	6.5	-0.7	1.9	-8.9	/
O=C(COC(=O)C1CC2C=CC1C2)Nc1ccccc1[N+](=O)[O-] (configuration not stated)	10.8	1.0	12.9	/	76.8*	/	57.7*
COc1ccccc1CNC(=O)c1ccc(CS(=O)(=O)c2ccc(C)cc2)o1	3.2	2.5	12.3	-0.3	10.0	11.6	/
COc1cccc(NC(=O)CCN2C(=O)c3ccccc3Sc3ncccc32)c1	6.7	2.0	6.4	-1.6	-4.1	1.4	/
O=C(COC(=O)c1cccnc1Cl)Nc1ccc2c(c1)OCO2	13.9	3.3	5.0	1.4	75.0*	0.3	60.1*
CC(C)c1ccc(Oc2cccc3c2S(=O)(=O)N(C2CCCC2)CC(COCc2ccccc2)O3)cc1 (configuration not stated)	9.0	0.9	/	/	-5.4	/	/
COC(=O)C(C)Sc1nc2ccsc2c(=O)n1Cc1ccccc1 (configuration not stated)	0.4	2.1	1.6	0.7	34.5*	-5.0	23.5
CC(C)CSc1nc2c(c(=O)[nH]c(=O)n2C)n1CCc1ccccc1	0.7	4.4	5.1	6.3	-2.7	6.4	/
O=Cc1ccc(F)c([B-](F)(F)F)c1	1.6	4.9	/	/	-4.5	/	/
CC1CCc2sc(C(=O)OCC(=O)NCc3ccc(F)cc3)cc2C1 (configuration not stated)	9.1	0.3	-1.1	-3.0	46.0*	-3.0	40.1*
CN1C(=O)C2(CCCCC2)C1c1ccccc1 (configuration not stated)	-0.2	9.2	-1.0	/	-1.0	/	/
Cc1cccc2c(=O)oc(-c3ccccc3Cl)nc12	5.3	4.0	8.3	2.6	49.4*	-3.9	40.2*
CC(=O)N1CCN(C(=O)c2ccc(S(=O)(=O)Nc3ccccc3F)cc2)CC1	5.6	6.1	-0.7	/	-3.6	4.8	/
COc1ccc(C(=O)OCC(=O)NCc2ccco2)cc1S(=O)(=O)N1CCN(c2cccc(Cl)c2)CC1	8.8	-0.1	14.7	-12.8	32.4*	-14.0	35.4*
CC(=O)N1CCOc2ccc(S(=O)(=O)NCCc3ccccc3)cc21	3.0	7.4	5.0	2.7	3.1	2.4	/
CN(C)c1ccc(C(=O)OCC(=O)c2cccs2)cc1	3.3	-1.2	3.4	-0.1	70.8*	-3.0	75.8*
O=C(Nc1ccc(NS(=O)(=O)c2ccccc2)cc1)c1ccc(Cl)cc1	-11.5	-12.4	9.8	-18.4	-19.6	-24.0	/
CCCn1c(C)cc(/C=C(\C#N)C(=O)OCC(=O)Nc2cccc(OC)c2)c1C	-1.1	0.0	-5.0	-7.2	53.6*	0.6	59.5*
O=C(COC(=O)CC1CC2CCC1C2)Nc1ccc(Cl)c(S(=O)(=O)N2CCOCC2)c1 (configuration not stated)	-3.3	4.9	9.0	/	69.4*	8.4	58.7*
O=C(Nc1cccc(S(=O)(=O)NCc2ccco2)c1)c1cccc(Cl)c1	0.4	-6.5	3.5	/	-2.8	/	/
COc1ccc(C(=O)OCC(=O)c2c[nH]c3ccccc23)cc1OC	-0.3	4.4	-2.2	/	46.7*	6.1	43.9*
Cc1ccc(C(=O)ON=C2CCN(S(=O)(=O)c3ccccc3)CC2)cc1	2.9	0.6	13.5	3.0	89.8*	1.1	89.0*
O=C(OCCOCCN=C1NS(=O)(=O)c2ccccc21)c1ccc(F)cc1	13.6	-0.4	0.0	0.7	-2.0	2.8	/
COc1cc2c(cc1NC(=S)Nc1cccc3ccccc13)oc1ccccc12	2.7	-1.6	5.8	14.3	-23.8	22.4	/
O=C(NCC(c1cccs1)N1CCOCC1)c1ccccc1NS(=O)(=O)c1ccc(Cl)c([N+](=O)[O-])c1 (configuration not stated)	13.5	17.4	-3.1	-1.5	42.6*	2.1	81.0*
SMILES	PAFAH1B3 inh	PAFAH1B2 FP inh	pPAFAH FP inh	Fam108B counter	PAFAH2 inh	PME-1 inh	PAFAH2 FP conf
CCOC(=O)c1ccc(NC(=O)N2CCc3ccccc3C2)cc1	0.3	3.8	5.3	-0.9	0.8	-9.8	/
COc1ccccc1-c1cc(C(=O)Nc2sc3c(c2C#N)CCC(C)C3)c2ccccc2n1 (configuration not stated)	-2.3	1.2	-2.7	-11.4	-17.1	-7.7	/
COC1OC2COC(c3ccccc3)OC2C(O)C1NC(=O)c1ccccc1 (configuration not stated)	7.2	1.7	/	/	-5.8	/	/
CS(=O)(=O)ON=C1CCN(S(=O)(=O)c2ccccc2)CC1	9.1	5.6	-0.7	0.2	0.1	-3.0	/
O=C(CCS(=O)(=O)c1ccc(Br)cc1)N1CCN(c2ccccc2)CC1	4.1	4.8	4.7	1.0	32.5*	0.0	20.8
O=C1CSC(=S)N1N=Cc1c(O)ccc2ccccc12	16.0	5.5	/	/	41.9*	/	34.5*
NC(=O)NC(=O)COC(=O)c1sc2ccccc2c1Cl	-16.7	-36.0	-2.3	-115.8	-49.4	3.2	/
CCCn1c(C)cc(/C=C(\C#N)C(=O)OCC(=O)Nc2cccc(S(N)(=O)=O)c2)c1C	-3.4	-1.8	8.1	/	33.7*	-8.7	26.4
CN(C)S(=O)(=O)n1cnc([C@@H]2[C@H]3C(=O)OC[C@@H]3C[C@@]23N=CN(Cc2ccccc2)C3=O)c1	7.7	7.3	2.3	/	40.1*	-0.3	34.2*
COc1ccccc1N(C)S(=O)(=O)c1ccc(C(=O)N(C)Cc2ccc(Cl)s2)cc1	4.1	6.0	4.2	/	4.0	3.4	/
Cc1ccc(S(=O)(=O)Nc2ccccc2C(N)=O)cc1	9.3	2.2	-4.1	-0.7	5.4	-0.3	/
CCNc1ccc(C(=O)OCC(=O)NC(=O)NCC(C)C)cc1[N+](=O)[O-]	8.3	3.0	0.1	-0.3	32.6*	0.7	27.2
O=c1oc(-c2ccco2)nc2c1cnn2-c1ccccc1	11.1	9.1	1.8	5.2	85.4*	-6.1	59.3*
CCCN1CCN(C(=O)CCn2c(=O)c3cccn3c3cccnc32)CC1	2.2	-2.5	4.1	1.1	5.3	-2.5	/
O=C(O)COc1ccccc1/C=N/NC(=O)CSc1nnc(SCc2cccc3ccccc23)s1	-5.2	7.5	13.3	-5.9	-1.9	-10.7	/
